Screening data from PubChem BioAssay.
DRD3 agonist: D3 dopamine receptor (human) agonism; D3R DiscoveRx beta-arrestin cells, luminescence, 90 min; max activation, %; hit rate 0.58% among 410,000; AID 652048; in the data active means max activation above about 30%; further: 0% is about no effect
Target sequence (P35462 whole entry, looked up): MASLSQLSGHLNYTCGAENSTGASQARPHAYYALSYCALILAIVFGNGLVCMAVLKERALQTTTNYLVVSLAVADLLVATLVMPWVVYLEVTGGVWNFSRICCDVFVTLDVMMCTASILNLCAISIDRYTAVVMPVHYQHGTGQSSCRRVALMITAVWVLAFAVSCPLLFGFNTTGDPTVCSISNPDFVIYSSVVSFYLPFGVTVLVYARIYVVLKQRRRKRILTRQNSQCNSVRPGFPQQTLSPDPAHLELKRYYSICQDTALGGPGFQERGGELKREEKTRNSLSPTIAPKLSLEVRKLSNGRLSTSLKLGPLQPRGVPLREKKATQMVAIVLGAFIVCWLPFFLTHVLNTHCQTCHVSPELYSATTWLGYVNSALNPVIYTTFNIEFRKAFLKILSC
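Agonist-mode cell screen: cells plated at 1500/well and incubated overnight at 37 °C, then exposed to library compounds for 90 min at 37 °C. Detection reagent was added for 30–60 min at room temperature, and luminescence was read.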
DRD3 antagonist: antagonists of human D3 dopamine receptor; max response, negative = inhibition, %; P35462; D3R cells, DiscoveRx beta-arrestin luminescence, antagonist mode; hits give low values; hit rate 2.5% among 360,000; in the data active means max response below about -50%; inconclusive means no clear call, values can overlap the other calls; further: on the % scale 0 is the no-effect control and ±100 the full control effect
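Cells plated overnight at 1500 cells/well, then exposed to library compounds with dopamine controls for 90 minutes at 37 degrees C. DiscoveRx reagent added for 30–60 minutes at room temperature; luminescence read, quantitative HTS format.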
MCF10A rereplic: induces DNA re-replication in MCF 10a normal breast cells; MCF 10A DNA re-replication, Hoechst nuclear intensity, 48 h; Potency, µM (highest dose often 46.1 µM), inactives show top-dose activity, positive = re-replication, most hits filed as activators; hit rate 2.9% among 350,000; further: potency means the concentration at half of the fitted maximal effect; % of control where 0% means no effect; nearly all actives have a fitted effect of over 50% in size
KB-3-1 tox: KB-3-1 parental cell cytotoxicity; hit rate 1.4% among 400,000; Potency, µM (top dose mostly 46.1 µM), usual class: cytotoxic; KB-3-1 viability, CellTiter-Glo ATP luminescence, 72 h; further: potency means the concentration at half of the fitted maximal effect; on the % scale 0 is the no-effect control and ±100 the full control effect; nearly all actives have a fitted effect of over 60% in size
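Cytotoxicity in the drug-sensitive parental line KB-3-1 was scored as loss of CellTiter-Glo luminescence following 72 h incubation with compound. Values come from curve fitting of normalized concentration-response data.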
SW480 rereplic: DNA re-replication induction in SW480 cells. hit rate 1.8% among 340,000. SW480 DNA re-replication, Hoechst DNA content imaging, 48 h. Potency, µM (top dose mostly 46.1 µM), inactives show top-dose re-replication activation, actives largely listed as activators; further: potency means the concentration at half of the fitted maximal effect; % of control where 0% means no effect; nearly all actives have a fitted effect of over 55% in size
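Compounds, transferred as 23 nL by pin tool, were incubated with cells for 48 hr; DNA content per nucleus was then quantified by Hoechst staining and fluorescence plate imaging.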
KB-V1 MDR tox: kills drug-selected multidrug resistant KB-V1 cells; KB-V1 MDR cells viability, CellTiter-Glo, 72 h; AID 1347076; hit rate 3.4% among 400,000; Potency, µM (top dose mostly 46.1 µM), most hits filed as cytotoxic; further: potency means the concentration at half of the fitted maximal effect; on the % scale 0 is the no-effect control and ±100 the full control effect; nearly all actives have a fitted effect of over 60% in size
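Following 72 h at 37 degrees C with compound, KB-V1 cell viability was read by CellTiter-Glo luminescence, medium being phenol-red-free DMEM plus 10% FBS; concentration-response parameters came from normalized, curve-fitted qHTS data.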
* hit, by the source's call; i = inactive; ? = inconclusive; nt = not tested or not shown. Shown are actives, neighbours in structure and some others; about 8.9% of the full set was active somewhere. Unless noted, the call rests on the fitted dose curve; in most records, active means well fitted curve in the direction sought with a large enough effect; inconclusive means small, poorly fitted or top-dose-only effect, or another doubt; inactive means no such curve, though single readings can be large; an effect the other way counts as inactive or inconclusive.

SMILES | DRD3 agonist | DRD3 antagonist | MCF10A rereplic | KB-3-1 tox | SW480 rereplic | KB-V1 MDR tox
COc1ccc(OC)c(C2CC(=O)c3c([nH]c(C(=O)OC4CCC(C)CC4)c3C)C2)c1 (stereo not drawn) | -6 | nt | nt | ? | nt | ?
Cc1ccc(NC(=O)CSc2nn(-c3ccc(Cl)cc3)c(=S)s2)cc1S(=O)(=O)N(C)C | -8 | ? | 13% | ? | nt | 21µM*
CN1CCC(OC(=O)COc2ccc(C(C)(C)C)cc2)CC1 | -58 | -56* | 18% | i | -11% | i
O=C(N/N=C/c1ccccc1F)c1cc2c(ccc3ccccc32)o1 | 2 | 2 | -10% | i | 15% | i
CC1=CC(C)(C)N(S(=O)(=O)c2ccc(F)cc2)c2ccc(C)cc21 | -9 | -13 | -5% | 23µM* | -1% | 7.3µM*
c1nc(NCc2ccc3c(c2)OCO3)c2[nH]cnc2n1 | nt | nt | nt | i | nt | i
Cc1ccccc1C(=O)NC1(C(F)(F)F)N=C(c2ccccc2)N(C2CCCCC2)C1=O (stereo not drawn) | 5 | nt | nt | i | nt | i
Cc1ccccc1C(=O)Nc1ccccc1-c1nnn(CC(=O)Nc2ccc3c(c2)OCCO3)n1 | -5 | 23 | 23µM* | ? | 14% | 3.7µM*
COc1cccc(C(=O)Nc2ccc(Cl)c(-c3nc4ccccc4[nH]3)c2)c1 | -6 | nt | nt | ? | nt | i
COc1ccccc1CNC(=O)c1ccc(CSc2nc3ccncc3n2Cc2cccc(F)c2)cc1 | -23 | nt | nt | i | nt | i
CCOc1ccc(N(C(=O)/C=C/C(=O)Nc2cc(C)on2)C(C(=O)NC2CCCC2)c2ccccc2C)cc1 (stereo not drawn) | 2 | 13 | -1% | 9.2µM* | -4% | ?
Cc1ccc(C)c(N2CCN(Cc3nnc(-c4ccc5c(c4)OCO5)o3)CC2)c1 | -6 | nt | nt | i | nt | i
O=c1oc(C2(O)CCCCC2)cc2ccccc12 | -7 | 11 | 3% | i | -2% | i
COc1cnc(-c2ccccn2)nc1Sc1ccccc1Cl | -8 | -68* | ? | ? | 13µM* | i
COc1ccc(F)cc1-c1cc(C(=O)NCc2ccc(C(F)(F)F)cc2)[nH]n1 | -21 | -73* | nt | i | nt | i
O=C(NCCCc1ccc(F)cc1)C1CCC(=O)N(CCN2CCOCC2)C1 (stereo not drawn) | 3 | 0 | -1% | i | -4% | i
CC(OC(=O)c1cc2sccc2n1C)C(=O)NCCc1ccccc1 (stereo not drawn) | -7 | 8 | ? | i | ? | 13µM*
O=C(CN1CCC(C(=O)c2ccc(Cl)cc2)CC1)NC1CCCC1 | -12 | -30 | 11% | i | ? | ?
COc1cc(C(=O)N(CCc2ccccc2)C2=CC3CCC(C2)N3C)cc(OC)c1OC (stereo not drawn) | -1 | 6 | 2% | i | -1% | i
NNc1nc(-c2ccccc2)c2cc(Cl)ccc2n1 | 9 | -15 | 10µM* | i | -53% | i
CCC1CSC(Nc2ccc(C(=O)/C=C/c3cccc(C)c3)cc2)=N1 (stereo not drawn) | -2 | -13 | 16µM* | ? | ? | i
O=C(Nc1ccc(-n2nncc2-c2ccco2)cc1)c1cccc(F)c1 | -21 | -14 | ? | i | -1% | 16µM*
COC(=O)[C@@]12C[C@@H](CC(=O)NCCC(C)C)C(=O)N(Cc3cccc4ccccc34)C1=CCC(C)(C)C2 | -8 | ? | nt | 21µM* | nt | 21µM*
CC1CCc2c(sc3nc(SCC(=O)NCc4ccco4)nc(N)c23)C1 (stereo not drawn) | -3 | 0 | ? | ? | 18% | 13µM*
O=C(c1cccs1)N1CCCc2cc(NS(=O)(=O)c3cc(F)ccc3F)ccc21 | -3 | nt | nt | i | nt | i
COc1ccc(OC)c(C2CC(=O)c3c([nH]c(C(=O)OC(C)C)c3C)C2)c1 (stereo not drawn) | -8 | 0 | ? | 0.46µM* | 3.7µM* | 0.52µM*
